Measured values from PubChem BioAssay (NCI).
The panel holds about 83,000 compounds, 20% with a hit somewhere; the sample as a whole holds those more often.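 The endpoint reported here, percent growth, reads 100 for growth as untreated, 0 for no net growth and -100 for all cells dead.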 Unmarked numbers belong to inactive results. Activity calls are given as the source filed them. How the source made its calls: active means growth percent below 10; inactive means the rest.

Columns and labels:
Assay in all cases: NCI-60 one-dose screen, 48 h (100 = growth as untreated, 0 = no growth, -100 = all killed)
Conditions in all cases: 10 µM unless noted
DU-145 prostate = test system: DU-145 prostate
K-562 leukemia = test system: K-562 leukemia
MALME-3M melanoma = test system: MALME-3M melanoma
MDA-MB-231 breast = test system: MDA-MB-231 breast
RXF 393 renal = test system: RXF 393 renal
SF-268 CNS = test system: SF-268 CNS
SF-295 CNS = test system: SF-295 CNS
SF-539 CNS = test system: SF-539 CNS
UACC-257 melanoma = test system: UACC-257 melanoma
M14 melanoma = test system: M14 melanoma
HCT-15 colon = test system: HCT-15 colon
HT29 colon = test system: HT29 colon
SNB-75 CNS = test system: SNB-75 CNS
SNB-19 CNS = test system: SNB-19 CNS
U251 CNS = test system: U251 CNS
PC-3 prostate = test system: PC-3 prostate
SK-MEL-5 melanoma = test system: SK-MEL-5 melanoma
UACC-62 melanoma = test system: UACC-62 melanoma
LOX IMVI melanoma = test system: LOX IMVI melanoma
SK-MEL-28 melanoma = test system: SK-MEL-28 melanoma

Row | Structure (SMILES) | growth (DU-145 prostate) | growth (K-562 leukemia) | growth (MALME-3M melanoma) | growth (MDA-MB-231 breast) | growth (RXF 393 renal) | growth (SF-268 CNS) | growth (SF-295 CNS) | growth (SF-539 CNS) | growth (UACC-257 melanoma) | growth (M14 melanoma) | growth (HCT-15 colon) | growth (HT29 colon) | growth (SNB-75 CNS) | growth (SNB-19 CNS) | growth (U251 CNS) | growth (PC-3 prostate) | growth (SK-MEL-5 melanoma) | growth (UACC-62 melanoma) | growth (LOX IMVI melanoma) | growth (SK-MEL-28 melanoma)
1 | Cc1cnc(N)nc1OCCNC(=O)c1cccc(-c2ccc(S(=O)(=O)Nc3ccc4c(c3)N(C(=O)C3CC3)CCC4)cc2)c1 | 90.2% | 58.8% | 120% | 89.5% | 88.3% | 74.5% | 77.9% | 92% | 84.1% | 80.1% | 96.4% | 80.5% | 57.3% | 75.5% | 88.4% | 53.5% | 23.8% | 48.1% | 88.5% | 88.6%
2 | CC(C)=CCC[C@](C)(O)[C@H]1CC[C@]2(C)[C@@H]1CC[C@@H]1[C@@]3(C)CC[C@H](OC(=O)CCC(=O)O)C(C)(C)[C@@H]3CC[C@]12C | 40.8% [100 µM] | 24.2% [100 µM] | 10.5% [100 µM] | 13.5% [100 µM] | 37.8% [100 µM] | 52% [100 µM] | 4.05% [100 µM] (active) | 31% [100 µM] | 28.3% [100 µM] | 30.2% [100 µM] | 19.3% [100 µM] | 2.98% [100 µM] (active) | 43.3% [100 µM] | 24.1% [100 µM] | 2.41% [100 µM] (active) | 27.4% [100 µM] | -41.3% [100 µM] (active) | -75.4% [100 µM] (active) | -64.1% [100 µM] (active) | -46% [100 µM] (active)
3 | C=C(C)[C@@H]1CC[C@]2(C(=O)OC)CC[C@]3(C)[C@H](CC[C@@H]4[C@@](C)(CCc5nn[nH]n5)[C@H](C(=C)C)CC[C@]43C)[C@@H]12 | 0.51% [100 µM] (active) | 14.5% [100 µM] | -52% [100 µM] (active) | -76.9% [100 µM] (active) | -78.3% [100 µM] (active) | -23.1% [100 µM] (active) | -35.2% [100 µM] (active) | -65% [100 µM] (active) | -5.16% [100 µM] (active) | -9.37% [100 µM] (active) | 6.32% [100 µM] (active) | -16.1% [100 µM] (active) | -77.8% [100 µM] (active) | -5.69% [100 µM] (active) | -26.5% [100 µM] (active) | 5.02% [100 µM] (active) | -73.7% [100 µM] (active) | -72.8% [100 µM] (active) | -90.9% [100 µM] (active) | -63% [100 µM] (active)
4 | CC1(C)C(=NO)C(C)(C)C1=NO | 114% | 98.8% | 116% | 123% | 112% | 103% | 108% | 117% | 95.4% | 99.5% | 102% | 105% | 96.5% | 107% | 113% | 90.7% | 103% | 109% | 108% | 113%
5 | C=C1C(=O)O[C@H]2[C@H]1CC/C(COC(=O)NCc1ccc(Cn3c(=O)sn(-c4ccc(Cl)cc4)c3=O)cc1)=C\CC[C@@]1(C)O[C@@H]21 | 18.1% | 6.2% (active) | 65.2% | 54.7% | 62% | 83.7% | 99.5% | 90.8% | 72.9% | 59.2% | 54.5% | 37.8% | 79.7% | 91.9% | 90.2% | 76.2% | 97.6% | 76.5% | 58.4% | 101%
6 | O=C(O)c1cn(C2CC2)c2cc(N3CCN(Cc4c(O)ccc5ccccc45)CC3)c(F)cc2c1=O | 3.75% (active) | 58.4% | 10.9% | 43.6% | -29.2% (active) | 47.1% | 39.3% | -17.7% (active) | 35.1% | 47.6% | 5.61% (active) | -46.7% (active) | -20.8% (active) | 83.1% | 37.5% | 36.1% | 58.4% | 38.8% | 37.1% | 27.8%
7 | CCCC[C@@H](C=O)NC(=O)[C@H](CC(C)C)NC(=O)[C@H](CC(C)C)NC(=O)OCc1ccccc1 | -38.2% (active) | 0.815% (active) | -33% (active) | -32.3% (active) | -63.7% (active) | -11.9% (active) | -12% (active) | -45.7% (active) | 12.4% | -35.3% (active) | 8.85% (active) | -19.4% (active) | -45.1% (active) | 22.1% | 5.84% (active) | 5.37% (active) | -71% (active) | -38% (active) | -65.2% (active) | -21.7% (active)
8 | CC(C)(C)OC(=O)N1C=C/C(=C\Cn2cc(-c3ccccc3)nn2)CC1 | 88.2% | 41.4% | 65.7% | 75.9% | 91.8% | 81% | 61% | 79.5% | 66% | 56.5% | 86.9% | 99.1% | 78.8% | 73.1% | 91.8% | 82.7% | 36.7% | 65.6% | 76.9% | 72.7%
9 | COc1ccc2nc3ccccc3c(NCCNCCO)c2c1 | -31.2% (active) | 18.9% | -65.5% (active) | -18.9% (active) | -63% (active) | -27.9% (active) | -18.4% (active) | -11.1% (active) | -50% (active) | -87.3% (active) | 19.6% | -11.9% (active) | -53.2% (active) | 1.53% (active) | 6.95% (active) | 4.92% (active) | -32.9% (active) | -70.2% (active) | -52.2% (active) | -70.4% (active)
10 | O=C1NC(=O)c2cc([N+](=O)[O-])cc3cccc1c23 | 106% | 131% | 107% | 100% | 98.2% | 98% | 114% | 105% | 76.7% | 93.3% | 95.2% | 102% | 90.2% | 100% | 82.3% | 78.8% | 101% | 87% | 81.5% | 108%
11 | CC(=O)Nc1ccc2nc3ccc(NC(C)=O)cc3[n+](-c3ccccc3)c2c1 | 117% | 57.1% | 115% | 66.3% | 101% | 97.5% | 121% | 89.3% | 94.5% | 107% | 104% | 115% | 82.2% | 94.2% | 109% | 104% | 96.3% | 103% | 96.8% | 166%
12 | CN(Cc1cccc(C(F)(F)F)c1)C(=O)[C@@H](CC(=O)N1CCC(N2CCCCC2)CC1)N1C(=O)[C@@H](N2C(=O)OC[C@@H]2c2ccccc2)[C@H]1/C=C/c1ccccc1 | 103% | 65.7% | 96.8% | 55.7% | 76.3% | 77.8% | 90.8% | 81.9% | 88.9% | 98.7% | 94.1% | 86.6% | 81.3% | 81% | 67.1% | 67.1% | 34.5% | 96.2% | 69.2% | 93.3%
13 | CN(C)c1cc(NN=C(c2ccc(O)cc2)c2ccc(O)cc2)c([N+](=O)[O-])cc1[N+](=O)[O-] | 96.8% | 118% | 153% | 81.8% | 0.652% (active) | 81.5% | 79.3% | 74.9% | 25.1% | 48.2% | 46.4% | 114% | 98% | 67.7% | 70.8% | 87.8% | 26% | 71.7% | 43.7% | 81.5%
14 | CC1(C)OC2[C@@H](CNC(=O)NC(=O)NC(=O)CI)O[C@@H](n3cnc4c(NC(=O)Nc5ccccc5)ncnc43)[C@H]2O1 (stereo not given in full) | 105% | 4.48% (active) | -61.1% (active) | 58.4% | 54.9% | 73.4% | 84.6% | 27.2% | 94.7% | 69.4% | 17.2% | 9.35% (active) | 80.5% | 94.6% | 95.5% | 68.3% | 103% | 93.8% | -79.4% (active) | 97.8%
